Experimental data from PubChem BioAssay (NCATS).
Records with an inconclusive call do not appear. Active and inactive are the calls of the source. Unless noted, calls follow the shape of the dose curve; as a rule, active = well fitted curve in the direction sought with a large enough effect; inconclusive = small, poorly fitted or top-dose-only effect, or another doubt; inactive = no such curve, though single readings can be large; an effect the other way counts as inactive or inconclusive.

What was measured:
[1] = Nrf2 qHTS screen for inhibitors: Validation (AID 493153; active = well fitted inhibition curve with a large enough effect in the main read-out, with a control signal flat, not every such curve was filed as active); settings: A549 ARE-Fluc reporter, 18-24 h; Potency: luciferase luminescence; viability change: measured here: cytotoxicity max response; luciferase luminescence, at 46.1 µM (top of the series)
Procedure, shortened: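 Dose-response validation uses reporter A549 cells with firefly luciferase under an antioxidant response element. Compounds stay on cells 18-24 h at 37°C, and luminescence indicates Nrf2-driven transcription.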

[2] = qHTS for Inhibitors of Cell Surface uPA Generation: Validation Assay (AID 493164); settings: mouse cells, plasminogen activation; series mostly up to 38.3 µM;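 also: RAW 264.7 macrophage cells exposed to compound for 18 h; 0% is about no effect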
Procedure, shortened: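 RAW 264.7, 4000 cells/well, o/n plating; cpd 7-pt 1:5 dilution 2.45 nM–38.3 uM final; 18 h, 37 C/5% CO2; ATP-Lite, 5 s luminescence exposure.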

[3] = biological target: Peptidyl-prolyl cis-trans isomerase NIMA-interacting 1 (Homo sapiens) (UniProt Q13526); experiment: qHTS Validation Assay to Find Inhibitors of Pin1 (AID 504536; active = well fitted inhibition curve with a large enough effect in the polarisation, with a control signal flat, not every such curve was filed as active; the % refers to the polarisation;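 also: 0% = full Pin1 enzyme wells and -100% = no-enzyme wells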); settings: Pin1 fluorescence polarization peptide binding assay; series mostly up to 57.5 µM
Procedure, shortened: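 Fluorescence polarization competition: compounds (titration) displace HiFluor-488-labeled Pin1-1b peptide from Pin1 (0.3 uM final) in pH 7.5 HEPES buffer with DTT, 10 min at room temperature; %Activity normalized to no-enzyme wells, curves fitted.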

[4] = biological target: Phosphoglycerate kinase, glycosomal (Trypanosoma brucei brucei) (UniProt P07378); experiment: qHTS Validation Assay to Find Inhibitors of Phosphoglycerate Kinase (AID 504547); settings: enzymatic PGK inhibition, coupled luminescence read-out; series mostly up to 57.5 µM;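 also: control wells lack PGK and mark full inhibition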
Procedure, shortened: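 Inhibition of the enzyme is judged by a Kinase-Glo Plus luminescent signal following a one-hour incubation at room temperature. Because 1,3-BPG is unstable, it is made in situ by GAPDH at 100nM final; no-PGK wells define the baseline.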

[5] = biological target: phosphoglycerate mutase (Leishmania major) (UniProt Q4Q090); experiment: qHTS Validation Assay to Find Inhibitors of Phosphoglycerate Mutase (AID 504548); settings: biochemical enzyme activity; Potency: inhibition qHTS; series mostly up to 57.5 µM; also: % is scaled to controls: 0 for no effect and ±100 for the full control effect
Procedure, shortened: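 Lm PGAM 1.25nM final; 100 mM TEA pH 7.6, 5 mM MgCl2, 0.01% Tween-20; 45 min RT; Kinase-GloPlus, 10 min; end-point luminescence. Enzyme-free wells as negative controls.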

[6] = Inducers of the Endoplasmic Reticulum Stress Response (ERSR) in human glioma: Validation (AID 504836); settings: human glioma cells, ER stress response reporter; series mostly up to 38.3 µM; also: 0% is about no effect
Procedure, shortened: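 ERSR induction read as luciferase luminescence (Bright-Glo, 10 min at room temperature) in stably transfected human U87-MG glioma cells exposed to compounds for 16 h, using GRP78 as sensor.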

[7] = biological target: Ubiquitin carboxyl-terminal hydrolase 1 (Homo sapiens) (UniProt O94782); experiment: Inhibitors of USP1/UAF1: Pilot qHTS (AID 504865); settings: purified USP1/UAF1, Ub-rhodamine cleavage fluorescence; series mostly up to 114 µM;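 also: rhodamine fluorescence freed from ubiquitin-rhodamine substrate followed over time; top concentration of the series differs between compounds; % is scaled to controls: 0 for no effect and ±100 for the full control effect; nearly all actives have a fitted effect of over 35% in size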
Procedure, shortened: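 USP1/UAF1 complex (1nM) preincubated with compound 15 min at room temperature, then Ub-Rho substrate (150nM final) added. Fluorescence read kinetically at 480/540 nm, 6 reads every 60 seconds. Buffer: 50mM HEPES pH 7.8, 0.5mM EDTA, 0.1 mg/ml BSA, 1mM TCEP, 0.01% Tween-20.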

[8] = qHTS for Inhibitors of ATXN expression: Validation of Cytotoxic Assay (AID 588349); settings: cytotoxicity counter-screen for ATXN expression inhibitors, cell viability; series mostly up to 57.1 µM;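 also: cells exposed to compound for 72 hr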; also: potency is read from the fitted curve at half-maximal effect
Procedure, shortened: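 HEK293, compound dose series, 72 hr / 37 degrees C; viability via CellTiter Glo (intracellular ATP).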

[9] = qHTS for Inhibitors of ATXN expression: Validation (AID 588378); settings: cell-based ATXN2 expression reporter assay, luminescence; series mostly up to 57.1 µM; also: nearly all actives have a fitted effect of over 75% in size; also: potency is read from the fitted curve at half-maximal effect
Procedure, shortened: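 Luminescence from an ATXN2-FFLuc reporter in HEK293 cells served as read-out after 24 h compound treatment at 37 degrees C; CellTiter-Fluor fluorescence was recorded first to assess viability.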

[10] = biological target: Thyrotropin-releasing hormone receptor (Homo sapiens) (UniProt P34981); experiment: qHTS for Small Molecule Agonists and Allosteric Enhancers of Human TRH Receptor: Validation Screen for Agonists (AID 493127;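 active = calcium activation more than 3 SD above the typical response in the agonist read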;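 also: intracellular calcium rise by fluo-8 fluorescence before TRH EC20 addition; 0% is about no effect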); settings: TRH receptor agonist cell assay; at 2 µM; stronger effect = higher value
Procedure, shortened: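 Gq-coupled calcium mobilization in TRHR cells after compound addition, monitored kinetically with fluo-8 dye on an FDSS reader.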

[11] = biological target: Galactokinase (Homo sapiens) (UniProt P51570); experiment: qHTS Validation Assay for Inhibitors of Human Galactokinase (GALK) (AID 493189); settings: purified human GALK enzyme activity, qHTS 7-point titration; series mostly up to 57.5 µM; also: 0% is about no effect
Procedure, shortened: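 GALK (5 nM) with 35 uM ATP and 100 uM galactose in HEPES pH8.0, MgCl2, NaCl, DTT, BSA; 1 h at room temperature. Residual ATP read by Kinase-Glo Plus luminescence after 10 min.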

[12] = Validation screen for small molecules that induce DNA re-replication in SW480 colon adenocarcinoma cells (AID 504364); settings: DNA re-replication phenotype (high-content imaging); series mostly up to 46.1 µM; also: 0% is about no effect
Procedure, shortened: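 Cells are treated 48 hr with test compound, stained 40 min with Hoechst at 37 C, and scanned for nuclear fluorescence; compounds inducing re-replication increase nuclei with elevated intensity.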

[13] = biological target: DNA dC->dU-editing enzyme APOBEC-3G (Homo sapiens) (UniProt Q9HC16); experiment: qHTS for inhibitors of Vif-A3G interactions: Validation (AID 588379); settings: Vif-A3G protein interaction assay; series mostly up to 46.1 µM; also: 0% is about no effect
Procedure, shortened: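 HeLa cells stably expressing Vif and A3G-eYFP, 700 cells/well, incubated overnight at 37 deg C, then exposed to compound overnight at 37 deg C. Inhibition of Vif-mediated degradation read as increased yellow fluorescence (Ex 488/Em 500-530) by laser-scanning cytometry.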

[14] = biological target: Androgen receptor (Homo sapiens) (UniProt P10275); experiment: qHTS assay for small molecule agonists of androgen receptor signaling (AID 588515; active = well fitted curve in the direction sought with a large enough effect in the signal ratio, with a control signal flat; the % refers to the signal ratio; also: % is scaled to controls: 0 for no effect and ±100 for the full control effect); settings: AR-UAS-bla HEK293, beta-lactamase ratio, agonist 16 h; stronger effect = higher value
Procedure, shortened: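 EC50 and efficacy came from Hill fits of titrations (up to 92 uM) normalized to 30 nM R1881 as 100% and DMSO as 0%. Compound exposure was 16 h at 37 C on AR-UAS-bla HEK293 cells, with a 405/460/530 nm CCF4 fluorescence read.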

[15] = biological target: Androgen receptor (Homo sapiens) (UniProt P10275); experiment: qHTS assay for small molecule antagonists of androgen receptor signaling (AID 588516; active = well fitted curve in the direction sought with a large enough effect in the signal ratio, with a control signal flat, not every such curve was filed as active; the % refers to the signal ratio; also: % is scaled to controls: 0 for no effect and ±100 for the full control effect); settings: AR-UAS-bla HEK293, beta-lactamase ratio, antagonist mode, 16 h; series mostly up to 76.8 µM
Procedure, shortened: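 AR-UAS-bla-GripTite HEK 293 cells (2000/well, 5 h at 37 C) received compound titrations, then R1881 at 10 nM final; after 16 h at 37 C, CCF4 dye 2 h RT, beta-lactamase fluorescence read; IC50 from Hill fits.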

Thyrotropin-releasing hormone receptor (Homo sapiens), sequence (P34981 whole entry, looked up): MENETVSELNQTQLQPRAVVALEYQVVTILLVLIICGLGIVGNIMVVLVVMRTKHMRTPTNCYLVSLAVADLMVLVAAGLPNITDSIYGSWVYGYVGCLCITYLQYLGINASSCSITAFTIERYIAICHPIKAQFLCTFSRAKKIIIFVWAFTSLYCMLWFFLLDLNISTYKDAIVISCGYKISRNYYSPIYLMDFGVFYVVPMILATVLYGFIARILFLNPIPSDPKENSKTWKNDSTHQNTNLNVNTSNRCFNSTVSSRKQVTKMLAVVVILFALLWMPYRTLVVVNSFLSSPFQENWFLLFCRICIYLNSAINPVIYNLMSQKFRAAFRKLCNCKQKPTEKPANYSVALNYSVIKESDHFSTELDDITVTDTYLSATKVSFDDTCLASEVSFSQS
Peptidyl-prolyl cis-trans isomerase NIMA-interacting 1 (Homo sapiens), sequence (Q13526 whole entry, looked up): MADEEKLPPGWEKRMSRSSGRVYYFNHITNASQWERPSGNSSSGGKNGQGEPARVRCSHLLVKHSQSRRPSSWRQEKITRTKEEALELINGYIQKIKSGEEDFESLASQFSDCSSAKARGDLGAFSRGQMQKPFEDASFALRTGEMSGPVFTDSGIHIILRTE
Ubiquitin carboxyl-terminal hydrolase 1 (Homo sapiens), sequence (O94782 whole entry, looked up): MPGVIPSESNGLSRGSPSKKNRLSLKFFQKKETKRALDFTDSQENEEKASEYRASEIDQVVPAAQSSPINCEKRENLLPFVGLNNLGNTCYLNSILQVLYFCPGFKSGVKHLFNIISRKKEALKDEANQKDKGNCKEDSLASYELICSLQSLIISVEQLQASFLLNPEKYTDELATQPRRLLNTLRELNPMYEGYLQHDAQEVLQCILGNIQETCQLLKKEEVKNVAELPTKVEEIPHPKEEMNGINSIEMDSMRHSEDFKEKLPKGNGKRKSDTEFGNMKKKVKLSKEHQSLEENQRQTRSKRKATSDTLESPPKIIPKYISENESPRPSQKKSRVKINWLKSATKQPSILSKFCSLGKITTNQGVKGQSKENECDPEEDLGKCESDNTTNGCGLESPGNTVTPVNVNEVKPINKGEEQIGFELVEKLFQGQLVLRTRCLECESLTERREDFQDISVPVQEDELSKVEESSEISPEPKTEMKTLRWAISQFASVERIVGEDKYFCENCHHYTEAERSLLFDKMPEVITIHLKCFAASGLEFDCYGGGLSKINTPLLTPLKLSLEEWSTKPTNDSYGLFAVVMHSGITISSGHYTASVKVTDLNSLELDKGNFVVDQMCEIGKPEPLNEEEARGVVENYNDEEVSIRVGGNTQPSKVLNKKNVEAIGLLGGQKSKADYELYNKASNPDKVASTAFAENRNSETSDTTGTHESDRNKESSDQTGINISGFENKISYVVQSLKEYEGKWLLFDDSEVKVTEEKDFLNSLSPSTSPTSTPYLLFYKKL
phosphoglycerate mutase (Leishmania major), sequence (Q4Q090 1-553): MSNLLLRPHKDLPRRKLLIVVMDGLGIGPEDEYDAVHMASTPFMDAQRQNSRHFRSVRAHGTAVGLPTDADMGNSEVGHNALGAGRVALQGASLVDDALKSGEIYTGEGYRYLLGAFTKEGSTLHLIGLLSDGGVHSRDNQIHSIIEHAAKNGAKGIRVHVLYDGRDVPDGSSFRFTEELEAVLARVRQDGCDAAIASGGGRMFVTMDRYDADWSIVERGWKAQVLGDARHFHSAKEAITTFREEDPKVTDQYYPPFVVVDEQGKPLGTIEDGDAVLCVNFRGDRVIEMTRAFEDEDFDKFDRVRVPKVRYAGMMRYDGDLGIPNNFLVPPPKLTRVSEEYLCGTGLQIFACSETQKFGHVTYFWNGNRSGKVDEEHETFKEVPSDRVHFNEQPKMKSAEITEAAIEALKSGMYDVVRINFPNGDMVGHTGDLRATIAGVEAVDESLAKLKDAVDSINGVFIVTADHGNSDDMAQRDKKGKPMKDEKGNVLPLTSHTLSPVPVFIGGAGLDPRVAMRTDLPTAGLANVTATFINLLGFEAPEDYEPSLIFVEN
Phosphoglycerate kinase, glycosomal (Trypanosoma brucei brucei), sequence (P07378 whole entry, looked up): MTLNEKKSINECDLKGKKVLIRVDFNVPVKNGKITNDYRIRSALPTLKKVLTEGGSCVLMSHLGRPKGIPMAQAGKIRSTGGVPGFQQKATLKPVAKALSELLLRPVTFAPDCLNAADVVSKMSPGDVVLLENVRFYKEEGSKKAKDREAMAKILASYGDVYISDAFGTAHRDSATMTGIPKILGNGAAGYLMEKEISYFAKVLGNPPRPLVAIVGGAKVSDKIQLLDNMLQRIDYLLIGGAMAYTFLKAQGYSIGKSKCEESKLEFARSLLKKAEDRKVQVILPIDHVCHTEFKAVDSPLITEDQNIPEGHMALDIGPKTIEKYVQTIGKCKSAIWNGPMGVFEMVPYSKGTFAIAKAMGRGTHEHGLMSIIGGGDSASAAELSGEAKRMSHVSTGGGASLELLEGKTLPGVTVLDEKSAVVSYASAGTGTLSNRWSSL
Galactokinase (Homo sapiens), sequence (P51570 whole entry, looked up): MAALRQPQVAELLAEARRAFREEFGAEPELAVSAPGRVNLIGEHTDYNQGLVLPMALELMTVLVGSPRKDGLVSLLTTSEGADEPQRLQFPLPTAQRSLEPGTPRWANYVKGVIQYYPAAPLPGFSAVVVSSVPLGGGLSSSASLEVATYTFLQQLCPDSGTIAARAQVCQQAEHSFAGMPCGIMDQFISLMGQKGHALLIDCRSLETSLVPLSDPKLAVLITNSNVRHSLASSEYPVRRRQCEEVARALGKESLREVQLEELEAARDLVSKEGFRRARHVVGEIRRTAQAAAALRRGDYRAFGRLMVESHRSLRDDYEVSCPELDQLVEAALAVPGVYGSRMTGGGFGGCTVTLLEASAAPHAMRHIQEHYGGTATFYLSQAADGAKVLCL
Androgen receptor (Homo sapiens), sequence (P10275 whole entry, looked up): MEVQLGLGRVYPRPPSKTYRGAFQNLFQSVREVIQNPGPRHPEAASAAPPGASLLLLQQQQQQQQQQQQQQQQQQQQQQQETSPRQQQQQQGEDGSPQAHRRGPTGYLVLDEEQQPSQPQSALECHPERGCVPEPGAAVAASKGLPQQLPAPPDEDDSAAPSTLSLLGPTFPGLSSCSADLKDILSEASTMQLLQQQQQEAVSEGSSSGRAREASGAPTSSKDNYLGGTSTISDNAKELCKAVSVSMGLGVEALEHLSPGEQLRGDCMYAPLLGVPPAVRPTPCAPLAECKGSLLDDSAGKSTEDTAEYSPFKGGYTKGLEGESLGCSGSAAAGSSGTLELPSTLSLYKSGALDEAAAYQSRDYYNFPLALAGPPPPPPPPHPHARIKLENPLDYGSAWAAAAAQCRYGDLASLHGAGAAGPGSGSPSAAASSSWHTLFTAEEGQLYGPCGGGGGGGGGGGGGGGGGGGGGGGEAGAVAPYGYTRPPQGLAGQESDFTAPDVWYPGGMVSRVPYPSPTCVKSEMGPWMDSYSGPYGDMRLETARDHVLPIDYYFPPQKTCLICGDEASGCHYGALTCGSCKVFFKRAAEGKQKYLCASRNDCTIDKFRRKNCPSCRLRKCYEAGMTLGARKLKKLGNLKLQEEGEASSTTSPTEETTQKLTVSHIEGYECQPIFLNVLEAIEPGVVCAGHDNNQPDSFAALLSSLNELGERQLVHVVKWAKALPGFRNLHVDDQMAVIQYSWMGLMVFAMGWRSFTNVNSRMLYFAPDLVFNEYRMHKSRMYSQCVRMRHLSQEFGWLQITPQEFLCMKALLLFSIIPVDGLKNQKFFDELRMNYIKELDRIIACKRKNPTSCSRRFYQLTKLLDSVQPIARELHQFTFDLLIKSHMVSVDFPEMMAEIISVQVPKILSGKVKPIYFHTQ
DNA dC->dU-editing enzyme APOBEC-3G (Homo sapiens), sequence (Q9HC16 whole entry, looked up): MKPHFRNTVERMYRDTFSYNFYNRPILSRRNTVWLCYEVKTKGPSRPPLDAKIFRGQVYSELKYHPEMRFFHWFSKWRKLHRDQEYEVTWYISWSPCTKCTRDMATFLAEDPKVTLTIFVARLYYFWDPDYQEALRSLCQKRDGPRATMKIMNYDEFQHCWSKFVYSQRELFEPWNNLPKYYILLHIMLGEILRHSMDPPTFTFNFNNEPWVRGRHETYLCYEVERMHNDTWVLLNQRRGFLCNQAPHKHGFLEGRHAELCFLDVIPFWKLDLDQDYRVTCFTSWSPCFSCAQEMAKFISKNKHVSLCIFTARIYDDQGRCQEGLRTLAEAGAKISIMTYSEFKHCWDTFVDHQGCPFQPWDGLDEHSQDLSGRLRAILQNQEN

CCCN1CCC[C@@H](c2cccc(O)c2)C1
inactive: Potency [1] | outcome [2] | Potency [3] | Potency [4] | Potency [5] | outcome [6] | Potency [7] | Potency [8] | Potency [9]
-15.6%: viability change [1]

N#CC(C#N)=Cc1cc(O)c(O)c(O)c1
inactive: activation [10] 0.188% | outcome [11]

C=CCN1C[C@@H](C)N([C@H](c2ccc(C(=O)N(CC)CC)cc2)c2cccc(OC)c2)C[C@@H]1C
inactive: activation [10] 2.06% | outcome [2] | outcome [11] | Potency [12] | Potency [5] | outcome [6] | Potency [7] | Potency [8] | Potency [9]

C[N+]1(C)CCN(c2ccccc2)CC1
inactive: activation [10] 0.438% | outcome [2] | outcome [11] | Potency [12] | Potency [3] | Potency [4] | outcome [6] | Potency [7] | Potency [9]

O=P(O)(O)C(Cl)(Cl)P(=O)(O)O
inactive: activation [10] -0.25% | outcome [11] | Potency [12] | outcome [6] | Potency [7]

Cc1cc([C@@H]2CCCN2C)on1
inactive: Potency [1] | outcome [2] | Potency [3] | Potency [4] | Potency [5] | outcome [6] | Potency [7] | Potency [8] | Potency [9]
4.53%: viability change [1]

CC12NC(Cc3ccccc31)c1ccccc12 (configuration not stated)
inactive: Potency [1] | outcome [2] | outcome [11] | Potency [12] | Potency [3] | Potency [5] | outcome [6] | Potency [7] | Potency [8] | Potency [9]
6.2%: viability change [1]

c1ccc2c(c1)[I+]c1ccccc1-2
inactive: activation [10] -4.44% | outcome [2] | outcome [11] | Potency [3] | outcome [6] | Potency [7] | outcome [13]

CC1(C(=O)O)C2CCC(O2)C1(C)C(=O)O (configuration not stated)
active: Potency [9] 7.94 µM
inactive: activation [10] 0.438% | outcome [11] | Potency [12] | Potency [3] | Potency [4] | Potency [5] | outcome [6] | Potency [7]

CNc1ccc2oc(C[C@H]3O[C@@]4(CC[C@H]3C)O[C@H]([C@H](C)C(=O)c3ccc[nH]3)[C@H](C)C[C@H]4C)nc2c1C(=O)O
active: Potency [9] 3.16 µM
inactive: activation [10] 0.125% | outcome [2] | outcome [11] | Potency [3] | Potency [4] | Potency [5] | Potency [7]

Cc1c2ccncc2c(C)c2c1[nH]c1ccccc12
inactive: activation [10] 28.2% | outcome [2] | outcome [11] | Potency [3] | Potency [4] | Potency [5] | outcome [6] | Potency [8]

CO[C@H]1CC=C2CCN3CCC4=C(CC(=O)OC4)[C@]23C1
-2.68%: viability change [1]
inactive: Potency [1] | outcome [2] | outcome [11] | Potency [12] | Potency [3] | Potency [4] | outcome [6] | Potency [7] | Potency [8] | Potency [9]

CCCN1CCCC2Cc3[nH]ncc3CC21 (configuration not stated)
inactive: activation [10] -0.5% | outcome [11] | Potency [12]

C[N+]1(C)CCC(OC(=O)C(c2ccccc2)c2ccccc2)CC1
inactive: activation [10] 0.125% | outcome [11] | Potency [12] | outcome [6]

COc1ccc2c(c1OC)C(=O)OC2C1c2cc3c(cc2CCN1C)OCO3 (configuration not stated)
inactive: activation [10] -4.69% | outcome [11] | outcome [13] | activation [14] -2.23% | outcome [15]

CN1CC[C@@]2(C)c3cc(O)ccc3N(C)C12 (some centres not stated)
active: Potency [8] 28.2 µM
inactive: activation [10] -0.188% | outcome [2] | outcome [11] | Potency [12] | Potency [4] | Potency [5] | outcome [6]

CNC(=O)OCC[N+](C)(C)C
inactive: activation [10] -0.438% | outcome [11] | Potency [12] | Potency [7]

N[C@@H](Cn1ccc(=O)[nH]c1=O)C(=O)O
2.76%: viability change [1]
inactive: Potency [1] | outcome [2] | Potency [3] | Potency [4] | Potency [5] | outcome [6] | Potency [7] | Potency [8] | Potency [9]

CCn1cnc2c(Nc3cccc(Cl)c3)nc(N[C@@H]3CCCC[C@@H]3N)nc21
inactive: activation [10] 3.88% | outcome [11] | Potency [4] | Potency [5] | Potency [7]
active: Potency [9] 2.51 µM

CCN(CC)c1ncnc2c1ncn2[C@@H]1O[C@H](COP(=O)(O)OP(=O)(O)C(Br)(Br)P(=O)(O)O)[C@@H](O)[C@H]1O
inactive: activation [10] 0.312% | outcome [11] | Potency [12] | outcome [6]

NC(=O)COc1c(F)cc(SCCNS(=O)(=O)c2ccccc2)cc1F
inactive: activation [10] 0% | outcome [2] | outcome [11] | Potency [12] | Potency [3] | Potency [4] | outcome [6] | Potency [7] | Potency [9]
